# Rows were chosen to be rich in hits. Some 1.5% of all compounds tested hit in one or more screens of this group.
# NOD2-RIPK2 inh: inhibitors of human NOD2-RIPK2 interaction | O43353 | CHO BLA complementation NOD2-RIPK2, CCF4 ratio | inhibition, % at 4.98 µM | actives 0.38% (n = 360,000); in the data active = inhibition above about 21%;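 note: 0% = vehicle only and 100% = reference blocker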
# TLR4-MyD88 BLA: blocks binding of human TLR4 to MyD88 | O00206+Q99836 | HeLa CL3-4 TLR4/MyD88 BLA complementation, FRET ratio | actives 0.18% (n = 200,000) | inhibition, % at 8.4 µM | AID 861; in the data active = inhibition above about 25%;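 note: 0% = vehicle and 100% = reference inhibitor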
# Target sequence (O00206 whole entry, looked up): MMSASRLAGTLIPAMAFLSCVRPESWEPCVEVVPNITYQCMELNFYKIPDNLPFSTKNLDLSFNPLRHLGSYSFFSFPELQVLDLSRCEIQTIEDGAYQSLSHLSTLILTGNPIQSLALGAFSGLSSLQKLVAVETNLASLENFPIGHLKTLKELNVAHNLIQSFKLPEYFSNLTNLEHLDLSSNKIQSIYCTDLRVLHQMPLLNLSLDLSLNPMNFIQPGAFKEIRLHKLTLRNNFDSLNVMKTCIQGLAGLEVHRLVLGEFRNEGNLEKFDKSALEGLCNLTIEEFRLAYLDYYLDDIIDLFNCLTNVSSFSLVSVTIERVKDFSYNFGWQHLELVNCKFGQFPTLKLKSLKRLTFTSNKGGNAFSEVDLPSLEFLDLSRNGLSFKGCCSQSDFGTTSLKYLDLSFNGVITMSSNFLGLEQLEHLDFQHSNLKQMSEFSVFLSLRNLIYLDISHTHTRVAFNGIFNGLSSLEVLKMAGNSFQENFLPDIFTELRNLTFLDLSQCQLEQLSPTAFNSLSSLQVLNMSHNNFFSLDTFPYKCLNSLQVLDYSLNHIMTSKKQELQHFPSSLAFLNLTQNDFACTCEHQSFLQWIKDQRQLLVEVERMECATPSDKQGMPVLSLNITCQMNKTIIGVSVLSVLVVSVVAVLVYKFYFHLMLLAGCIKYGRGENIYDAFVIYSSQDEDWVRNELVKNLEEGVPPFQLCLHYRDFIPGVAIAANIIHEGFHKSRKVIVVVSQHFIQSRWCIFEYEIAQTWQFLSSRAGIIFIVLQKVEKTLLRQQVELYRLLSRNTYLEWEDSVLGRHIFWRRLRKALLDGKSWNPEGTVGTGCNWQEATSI
# Target sequence (Q99836 whole entry, looked up): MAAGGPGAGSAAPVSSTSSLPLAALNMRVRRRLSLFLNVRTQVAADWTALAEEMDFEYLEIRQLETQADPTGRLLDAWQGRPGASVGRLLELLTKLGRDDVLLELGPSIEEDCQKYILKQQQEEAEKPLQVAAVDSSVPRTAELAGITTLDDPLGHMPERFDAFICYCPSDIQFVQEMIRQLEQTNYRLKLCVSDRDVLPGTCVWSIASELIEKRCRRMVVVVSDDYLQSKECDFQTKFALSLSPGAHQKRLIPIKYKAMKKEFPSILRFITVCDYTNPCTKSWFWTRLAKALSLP
# TLR9-MyD88 inh: inhibitors of human TLR9-MyD88 binding; AID 504734; inhibition, % at 4.98 µM; Q9NR96+Q99836; actives 0.21% (n = 340,000); CHO BLA complementation TLR9-MyD88, CCF4 FRET ratio;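 active = inhibition above the mean over all tested compounds plus 3 SD, cut at about 21% in these data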;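 note: 0% = DMSO only wells and 100% = clavulanate BLA inhibitor control wells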
# Myeloid diff 2: promotes myeloid progenitor differentiation. ER-HoxA9 myeloid progenitors, lysozyme-GFP differentiation, flow cytometry. calls only at 10 µM. actives 1% (n = 360,000). AID 624256;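 active = normalized GFP-positive differentiation at or above the plate's own cutoff, the solvent-only control mean plus 3 SD; inconclusive = no clear call, values can overlap the other calls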;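 note: cells exposed to compound for four days before flow analysis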
# TLR9-MyD88 cf: TLR9-MyD88 interaction inhibition, confirmation. shares compounds with TLR9-MyD88 inh. CHO TLR9/MyD88 BLA complementation, CCF4 FRET ratio. inhibition, % at 4.98 µM. actives 51% (n = 680). AID 540250;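 active = mean inhibition across three repeats above about 21% taken from the earlier screen, limit read from the data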;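 note: blue over green emission ratio reports constitutive TLR9 MyD88 association via BLA complementation; 0% = DMSO vehicle wells and 100% = clavulanate BLA inhibitor wells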
# BLA counter-1: counter-screen for TLR9-MyD88 inhibitors: non-selective beta-lactamase inhibitors. CHO-BLA cells, CCF4 FRET ratio, BLA reporter. shares compounds with TLR9-MyD88 inh. AID 540251. actives 7% (n = 680). inhibition, % at 4.98 µM;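 active = mean inhibition above a 50% cutoff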;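 note: counterscreen of TLR9-MyD88 hits on CMV-driven BLA in CHO-K1 cells; 0% = DMSO alone and 100% = clavulanate blocking BLA; higher means less blue over green ratio so more BLA blockade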
# TLR9 CHO tox: counter-screen for TLR9-MyD88 inhibitors: cytotoxicity in CHO cells; shares compounds with TLR9-MyD88 inh; luminescence; inhibition, % at 4.98 µM; actives 39% (n = 680); in the data active = inhibition above about 11%
# NOD2 RIPK2 conf: NOD2-RIPK2 interaction inhibition confirmed; shares compounds with NOD2-RIPK2 inh; CHO cells, NOD2-RIPK2 BLA complementation, CCF4 FRET; inhibition, % at 4.98 µM; actives 70% (n = 1,200); AID 624370;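 active = mean inhibition across replicates above a set limit taken from the earlier primary screen, cut at about 21% in these data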;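 note: 0% = DMSO-only wells and the high end = clavulanate BLA-blocked wells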
# BLA counter-2: NOD2-RIPK2 counterscreen BLA reporter activity; shares compounds with NOD2-RIPK2 inh; CHO BLA reporter, CCF4 FRET ratio; inhibition, % at 4.98 µM; actives 57% (n = 1,200);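 active = mean inhibition above the low-control mean inhibition plus three low-control SD, cut at about 11% in these data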;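 note: 0% = DMSO only wells and 100% = clavulanate high control wells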
# An asterisk follows results filed as active; i = inactive; ? = inconclusive; · = no result given; + = active, no number; ! = a repeat was not active.
SMILES,NOD2-RIPK2 inh,TLR4-MyD88 BLA,TLR9-MyD88 inh,Myeloid diff 2,TLR9-MyD88 cf,BLA counter-1,TLR9 CHO tox,NOD2 RIPK2 conf,BLA counter-2
O=C(c1nnsc1S(=O)c1ccc(Cl)cc1)N1CCOCC1 (stereo not given),51.6*,5.7,27.5*,·,30.6*,1.1,100.9*,67.9*,21.4*
OC(c1ccc(F)cc1)c1ncc(-c2ccc3ccccc3c2)[nH]1 (stereo not given),7.4,·,·,i,·,·,·,·,·
CCN1CCN(Cc2c(O)ccc3c2O/C(=C\c2ccccc2)C3=O)CC1,26.8*,8.2,21.0*,i,15.1,12.5,0.5,24.5*,27.9*
OC[C@@H]1[C@@H](c2ccc(Cl)cc2)C(c2ccccc2)=NN1c1ccccc1,8.4,·,-6.8,i,·,·,·,·,·
CC1=Nc2ccc(C)cc2/C1=C/c1c(N)n2oc(C)cc2nc1=O,55.1*,-8.4,21.2*!,+!,15.4,18.9,4.3,41.5*,29.1*
CCCCOCCCNC(=O)C[C@@H]1C[C@@]2(C(=O)OC)CC(C)(C)CC=C2N(Cc2ccccc2)C1=O,4.1,·,·,i,·,·,·,·,·
O=C(Nc1ccccc1)c1nnsc1S(=O)c1ccc(Cl)cc1 (stereo not given),33.0*,23.0,23.5*,?,36.9*,7.2,96.5*,78.2*,25.3*
O=C(/C=C/c1cn(CC(O)CN2CCCCC2)c2ccccc12)c1cccs1 (stereo not given),28.3*,21.6,25.0*,+,22.1*,20.3,4.5,50.8*,50.2*
CC(C)CC1C(=O)N(Cc2cn(Cc3ccco3)nn2)CCS(=O)(=O)N1Cc1ccc(-c2ccccc2)cc1 (stereo not given),-7.1,·,0.3,i,·,·,·,·,·
Cc1ccccc1NC(=O)/C=C/c1ccc([N+](=O)[O-])s1,39.1*,19.2,27.0*,?,28.3*,21.5,95.9*,37.5*,41.1*
COc1ccc(CN2CCN(Cc3ccc4cc(F)ccc4n3)CC2CCO)c(C)c1C (stereo not given),-4.3,·,-5.0,i,·,·,·,·,·
O=C(Nc1ncccc1O)c1ccc(NS(=O)(=O)c2ccc3[nH]c(=O)[nH]c3c2)cc1,-0.4,·,1.8,i,·,·,·,·,·
CS(=O)(=O)c1sc(C#N)c2c1C(=O)CC(c1ccccc1)C2 (stereo not given),98.5*,·,58.3*,?,52.9*,38.1,99.7*,94.1*,36.1*
CC(=O)OCCn1c2nc(=O)[nH]c(=O)c-2nc2cc(C)c(C)cc21,23.1*,·,21.2*,?,5.4,6.4,2.9,20.3,22.8*
CC(=O)Nc1ccc2c(c1)Cc1cc(N3C(=O)C=CC3=O)ccc1-2,33.2*,·,33.0*,i,56.2*,16.5,98.7*,85.2*,30.1*
COc1ccc(S(=O)(=O)N2CCN(Cc3cccc(OC)c3)CC2)cc1,-1.1,·,9.0,i,·,·,·,·,·
CCCCNC(=O)c1nc(C2CCN(S(=O)(=O)c3ccc(C(F)(F)F)cc3)CC2)oc1-c1ccccc1,-15.8,·,·,i,·,·,·,·,·
CC(C)(C)OC(=O)NCC(=O)Oc1cc2oc(=O)cc(-c3ccccc3)c2cc1Cl,36.0*,20.9,47.0*,i,16.5,20.7,-0.6,43.4*,48.3*
C[C@H](NC(=O)N1CCn2c1nc1ccccc12)C(=O)NC1CC1,3.6,·,5.0,i,·,·,·,·,·
COCCN1C(=O)CSCC1(C)C(=O)Nc1c(C)cccc1C (stereo not given),-6.0,·,·,i,·,·,·,·,·
N#Cc1c([N+](=O)[O-])cc([N+](=O)[O-])cc1S(=O)(=O)Cc1ccccc1,86.4*,·,46.3*,?,40.1*,23.4,98.2*,92.2*,33.7*
O=S(=O)(/C=C/C=C/S(=O)(=O)c1ccccc1)c1ccccc1,86.7*,·,26.2*,·,26.8*,21.4,98.2*,76.6*,38.0*
COc1ccc(NC(=S)N2C3CCC2CC(NC(=O)NC24CC5CC(CC(C5)C2)C4)C3)c(OC)c1 (stereo not given),0.4,14.4,9.5,i,·,·,·,·,·

# Screening data as filed in PubChem BioAssay.
